The supplement of paper PMC3334620
In all, about 33,000 sequences were measured (“E-score (-0.5 to 0.5)”: median about -0.016, highest 2% from about 0.32 on). Only a selection was taken, and the highest values are over-represented in it overall.

molecular target: T1, Stp1 (UniProt B3LFK1); test: PBM E-score (8-mer binding enrichment) (E-score (-0.5 to 0.5)); higher = stronger / more preferred TF binding; conditions: protein concentration: 200 nM; construct: GST-full length
T1 sequence: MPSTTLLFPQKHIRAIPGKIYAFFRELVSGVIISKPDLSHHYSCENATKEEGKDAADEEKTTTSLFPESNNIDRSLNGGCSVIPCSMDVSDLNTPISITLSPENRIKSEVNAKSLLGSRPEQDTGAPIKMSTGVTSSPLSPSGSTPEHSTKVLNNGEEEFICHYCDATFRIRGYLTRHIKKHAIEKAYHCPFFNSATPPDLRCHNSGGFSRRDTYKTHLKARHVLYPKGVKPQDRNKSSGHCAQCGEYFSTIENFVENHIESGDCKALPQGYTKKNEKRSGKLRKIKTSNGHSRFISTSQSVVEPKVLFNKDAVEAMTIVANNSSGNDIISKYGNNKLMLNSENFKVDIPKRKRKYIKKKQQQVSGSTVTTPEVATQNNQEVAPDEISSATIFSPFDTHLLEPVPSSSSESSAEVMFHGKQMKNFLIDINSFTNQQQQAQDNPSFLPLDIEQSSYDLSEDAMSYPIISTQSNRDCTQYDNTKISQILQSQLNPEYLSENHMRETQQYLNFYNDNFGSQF
In short: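 Yeast transcription factors carrying a GST tag, as full-length proteins or DNA-binding domains, were produced by PURExpress in vitro transcription/translation. About 100-200 nM protein was applied to universal all-10-mer Agilent arrays, double-stranded by primer extension on fresh or once-stripped slides. Bound protein was detected with fluorescent anti-GST, and scans were normalised with masliner. The Universal PBM Analysis Suite gave each ungapped eight-base word, pooled with its reverse complement, an E-score, a modified Wilcoxon-Mann-Whitney statistic.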

Sequence	PBM E-score
CACTCTGC	-0.129
CGGCAGAA	0.328
CACCGCAA	0.0442
CAGCGATG	-0.0761
ACCGGCTA	-0.0689
CCCTATCG	-0.196
AGCGGCAG	0.301
CATCGCGG	0.0513
ACGGCGAC	0.467
GCAGCGCC	0.33
CGGCCGTA	0.37
CAAAGCCG	0.316
AGGTAAGC	-0.118
AAAACGCC	0.386
GAAGCTGC	-0.188
ATGCCGGC	0.0928
CGAGCCTA	-0.0212
CCGGCGTC	0.0446
AGACATTG	-0.194
GATGGCGC	0.145
CCGCGGCG	0.435
CAAAACGG	0.308
AGGCACTA	0.301
AGTAACGC	0.192
ATTTTGAA	0.277

Sequence	PBM E-score
CTCAGTCC	-0.195
AACGCCTA	0.0856
CAAGGTTC	-0.124
TCGGCGAA	-0.0263
AAGAGGCA	0.363
ATCCGGAT	-0.0475
AACATTCT	0.215
AGGCAAAA	0.344
CCCGGGCC	-0.151
ATCTCCTA	-0.214
GGCGCGCA	0.318
CATGGTCA	0.103
ACTCACAA	-0.0902
CGGCATTA	0.436
AAGCAGGG	-0.156
CGCGGCCC	0.349
CGGCACAC	0.381
ACATTAAT	0.0799
CAGCAGTA	-0.0846
GCGTATGA	0.09
AGCCTTAC	-0.022
ATATTCGG	0.0873
GTGCTAAC	-0.0443
AATATACG	0.017
CAATACGA	0.143

Sequence	PBM E-score
GAGACAGA	-0.0347
GAAAACGC	0.119
GATATATA	0.314
AATAAATA	0.35
AGGGAGCA	-0.403
GAAAAGAA	0.0978
CTGCGCCA	0.106
AGGCGGCA	0.369
ATCGTACA	0.0995
TAGCGGCA	0.291
CACGCGGC	0.459
GAACTCCA	-0.0707
AGCGTGCG	0.237
ACAACTAT	0.0651
ACATGGCT	-0.137
AATGGCAG	0.0303
CCCGTACC	0.191
CCTCCTGC	-0.205
ATCTCTTG	-0.137
CACGATAC	-0.0326
GTCGCAAA	0.155
CAAGGCTA	0.275
AGATGAGG	-0.192
ATTACTTC	-0.0579
AAGCCGGA	0.0672

Sequence	PBM E-score
ACCAGGGT	-0.398
GCAGCGCA	-0.103
CCGTTTAC	0.235
ATGAGGCC	0.0892
ACCGCGGT	-0.3
CAGACGGG	-0.242
CCGGCGAC	-0.167
AGGTGCCA	-0.0228
GCGCCTGA	0.16
CCACTGGA	-0.241
CGATCAAG	-0.0842
CCGCCTTA	0.201
AAGTTAGG	0.0337
AGCCGTGA	0.343
ACGCACGG	0.419
TACAGAAA	0.212
CATGCAAA	0.112
AGGCCGCA	0.162
CCTAAAGC	0.00183
CGCCCTGA	0.0616
TCCGCTCA	-0.102
CGAGGGAC	-0.245
AGACGGAT	0.14
CCCTCGTA	-0.0643
GCGGCAAC	0.384

Sequence	PBM E-score
AGCCGTGC	0.465
ACGGCCCT	0.275
CGCCGCGA	0.379
CACCGTAG	-0.0209
AAGCCGCT	0.265
GCCCCTAA	-0.229
CATTGCGC	0.0607
AGAGTGTC	0.0784
AGGCATCG	0.348
GACACGGA	0.315
ATCAACCG	-0.0921
CCGCGGGA	0.218
CGGCGTCC	0.376
CAGCGGCA	0.3
CCCTAAAC	-0.193
TCTCGAGA	-0.01
CGAGCCGC	0.385
CCCGTCTA	-0.0264
ATCTGCTC	-0.272
CTTGTGGA	0.016
ATGCCGTA	0.478
ACCCGTAG	-0.36
GAACAGGC	-0.0513
ACACAAGT	0.00705
AGTATTGA	0.0696

Sequence	PBM E-score
AATGTCCT	-0.246
ATTTCGCA	0.111
TACTGTGA	-0.14
CAAACGGA	0.236
AGGCCAAT	-0.152
AGGCGAAC	0.145
CTCAGGTC	-0.196
AACAGCCG	0.255
ACGCGGCT	0.446
CACCGCGC	0.166
GAGTACGA	0.0292
ACGGCGGC	0.445
GCTATCCA	-0.0017
ATCGCCTG	-0.135
AGTGGGTG	-0.0322
CCAAAGAA	0.068
AGCGGCCT	0.0372
AGACAACG	0.0214
GAAAAGGC	0.145
AGGCATGC	0.144
GCCGCCGA	0.316
GCCCTACA	0.0881
ACCATGCC	0.199
CATGATTA	0.171
GCATGGCA	0.375

Sequence	PBM E-score
ATCGTTCG	0.0636
GGAGCACC	-0.188
ACCGGCAA	-0.0651
TGGGGCAA	-0.00868
CCGCGCCA	0.252
AGCGCCCA	-0.225
CAGGGCGA	0.0902
CCGTGCAA	0.325
GCGCGCCA	0.268
CGTCAGAG	-0.0954
ATTCCTCA	0.0196
GCGGCGAA	0.427
TACGGCCA	0.214
GAAGCGGA	-0.0314
AAACGGCG	0.481
CTGCCGCA	0.347
CCGCGTGC	0.329
ATAGGCGA	-0.0945
AAGGCGAG	-0.158
ACCCTGAG	-0.216
CAGGCGCC	0.286
AAGCGGTC	-0.149
